# Experimental data as given in PubChem BioAssay.
# “And” between values parts separate entries of the source, which are not always exact repeats. Identical values can stand only once. Inconclusive results are not listed. The source made the active and inactive calls.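 How the source made its calls, unless noted: active means normalized viability below 100% at a tested concentration; inactive means the rest.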
# How the values were obtained:
# [1] = compounds altering circadian rhythm period length – cell-based, LOPAC library, luminescence reporter (AID 2774; call rule not given here;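 further: values are relative to mean of DMSO wells on each plate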); conditions: circadian reporter cells, at 7 µM, actives lie on both sides
# [2] = tested on: Hepatitis C virus NS3 helicase; assay: blockers of NS3h binding to ssDNA – biochemical, fluorescence polarization, LOPAC1280 library, primary screen (AID 687035; in the data active means inhibition above about 37%); conditions: Purified HCV NS3 helicase, Cy5-dT15 ssDNA binding fluorescence polarization; stronger effect = higher value; concentration not given here
# [3] = compounds altering Cy5-DNA-NS3h complex signal – biochemical, LOPAC1280, artefact control for HCV NS3 helicase inhibitor project (AID 687037; call rule not given here); conditions: Cy5-DNA-NS3h complex fluorescence interference counterscreen
# [4] = tested on: Aerobactin synthetase IucA (Klebsiella pneumoniae); assay: inhibition of K. pneumoniae IucA enzyme – biochemical, Tocris library, absorbance (AID 1345561; call rule not given here;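 further: 100% = enzyme without compound and 0% = no enzyme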); conditions: purified IucA enzyme assay, absorbance (OD) read-out; stronger effect = lower value;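 tested at 8 µM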
# [5] = viability loss with induced miR-34 in A549 – imaging, A549 dox-inducible miR-34, nuclei and caspase counts, primary screen (AID 1347080;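 active means compounds whose cell count with miR-34 switched on is under 0.7 times the count with it off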); conditions: A549 miR-34 inducible, Hoechst nuclei count, 48 h
# [6] = blockers of cellular phospholipid synthesis – cell-based, LOPAC library, screen 4, primary screen (AID 1347384; call rule not given here); conditions: animal cells, phospholipid biosynthesis inhibition screen; at 10 µM
# [7] = MELAS cybrid and Rieske KO viability enhancers – cell-based, MELAS cybrids, Rieske KO mouse fibroblasts, CellTiter-Glo, primary screen (AID 1508586;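 active means mean z-score across replicates of 1.96 or higher in either the MELAS or the Rieske mutant cell line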;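 further: z relative to plate mean and SD of compound and empty wells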); conditions: low glucose
# [8] = galactose survival enhancers in mitochondrial complex I cybrids – cell-based, galactose medium, ATP luminescence, primary screen (AID 1645843;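 active means z-score of at least 1.8 in each of two replicates, scored against plate mean and spread of sample wells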;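 further: positive z means more ATP and so rescue of galactose-driven cybrid death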); conditions: complex I mutant cybrid cells, 72 h, stronger effect = higher value
# [9] = growth inhibition of DIPG cells – cell-based, MIPE5.0 library, qHTS (AID 1347068; cut-off not given, nearly all actives have IC50 up to about 30 µM); conditions: SU-DIPG-XXV viability
# [10] = compounds altering viability of human ES cells (AID 493140; call rule not given here;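 further: cells exposed to compounds for four days before counting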); conditions: human embryonic stem cell survival screen; stronger effect = higher value
# [11] = P. berghei load reduction in hepatocytes – cell-based, HepG2, luciferase luminescence, HepG2 viability, primary screen (AID 624349; in the data active means parasite load remaining mostly below about 12%, no sharp cut-off; inactive means mostly above about 10%;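 further: 100% = mean of DMSO negative control wells on the same plate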); conditions: P. berghei liver stage in HepG2, luciferase luminescence, concentration not given here; parasite load remaining: stronger effect = lower value; viability: measured here: HepG2 viability without parasites
# [12] = chitosan synthesis blockers in C. neoformans – flow cytometry, Cibacron Brilliant Red staining (AID 1347148; call rule not given here;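 further: compound exposure lasted three days at 37 degrees C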); conditions: Cryptococcus neoformans chitosan, stronger effect = lower value; at 10 µM unless noted
# [13] = compounds altering HSF1 focus formation in cells – imaging, Selleck Cancer Library (AID 1347162; in the data active means plate-normalised HSF1 focus index below about 0.46); conditions: human cells, HSF1 nuclear foci imaging, at 10 µM; SSMD: measured here: HSF1 foci SSMD mean; cell count: measured here: cell number; plate-normalised HSF1 focus index: stronger effect = lower value
# [14] = drug combination growth inhibition, ovarian cancer – cell-based, oncology-focused library, rucaparib conditional, profiling panel (AID 1508598); conditions: patient-derived ovarian cancer cells, CellTiter-Glo viability, 144 h, stronger effect = lower value
# [15] = stronger effect = lower value, cell number ratio, induced over uninduced
# [16] = measured here: relative caspase fold change +Dox/-Dox
# [17] = measured here: total cells with miR-34 induction, stronger effect = lower value
# [18] = measured here: total cells without miR-34 induction
# [19] = MELAS cybrid survival, CellTiter-Glo 48 h, stronger effect = higher value
# [20] = Rieske KO mouse fibroblast survival, CellTiter-Glo 72 h
smiles,measurement,setting,value
Cc1cccc(C#Cc2ccccc2)n1,period change,[1],0.065 h (inactive)
same,inhibition,[2],-1% (inactive)
same,fluorescence ratio (interference),[3],1 (inactive)
same,remaining activity,[4],102% (inactive)
same,fold change,[5]; [15],1.16 (inactive) and 0.932 (inactive) and 0.863 (inactive)
same,fold change,[5]; [16],0.95 and 0.499 and 0.79
same,cell count,[5]; [17],8900 and 6820 and 7820
same,cell count,[5]; [18],7690 and 7310 and 9060
same,outcome,[6],inactive
same,z-score,[7]; [19],-0.0615 (inactive)
same,z-score,[7]; [20],0.0234
same,z-score,[8],1.15 (inactive) and 1.02 (inactive)
CC(C)(Sc1ccc(CCN(CCCCC2CCCCC2)C(=O)NC2CCCCC2)cc1)C(=O)O,period change,[1],-0.015 h (inactive)
same,inhibition,[2],3% (inactive)
same,fluorescence ratio (interference),[3],1 (inactive)
same,remaining activity,[4],122% (inactive)
same,outcome,[9],inactive
same,fold change,[5]; [15],0.945 (inactive) and 0.954 (inactive) and 0.926 (inactive)
same,fold change,[5]; [16],1.38 and 0.651 and 0.687
same,cell count,[5]; [17],8520 and 5920 and 7310
same,cell count,[5]; [18],9020 and 6210 and 7900
same,outcome,[6],inactive
same,z-score,[8],0.62 (inactive) and 1.14 (inactive)
O=C(/C=C/c1c(C(=O)O)[nH]c2cc(Cl)cc(Cl)c12)Nc1ccccc1,remaining activity,[4],87.2% (inactive)
same,fold change,[5]; [15],0.942 (inactive)
same,fold change,[5]; [16],1.32
same,cell count,[5]; [17],8890
same,cell count,[5]; [18],9440
same,z-score,[8],4.95 (active)
CNC(=O)[C@H]1O[C@@H](n2cnc3c(NCc4cccc(I)c4)nc(Cl)nc32)[C@H](O)[C@@H]1O,remaining activity,[4],96.8% (inactive)
same,outcome,[9],inactive
same,fold change,[5]; [15],0.954 (inactive)
same,fold change,[5]; [16],0.816
same,cell count,[5]; [17],5880
same,cell count,[5]; [18],6160
same,z-score,[8],-0.4 (inactive)
O=c1cc(N2CCOCC2)oc2c(-c3ccccc3)cccc12,period change,[1],0.01 h (inactive)
same,survival,[10],83.6 (inactive)
same,parasite load remaining,[11],36% (inactive)
same,viability,[11],79.9%
same,inhibition,[2],-3% (inactive)
same,fluorescence ratio (interference),[3],1 (inactive)
same,remaining activity,[4],118% (inactive)
same,outcome,[9],inactive
same,fold fluorescence,[12],9.29 [at 162.7 µM] (inactive)
same,SSMD,[13],1.15
same,cell count,[13],6500
same,plate-normalised HSF1 focus index,[13],1.06 (inactive)
same,outcome,[6],inactive
same,z-score,[7]; [19],-0.417 (inactive)
same,z-score,[7]; [20],0.668
same,viability,"[14]; at 0.000305 µM, OCI-C5x cells, with rucaparib 10 µM, 100% = cells with rucaparib alone",97.6% (active)
same,viability,"[14]; at 0.000305 µM, OCI-C5x cells, without rucaparib",103% (inactive)
same,viability,"[14]; at 0.000305 µM, OCI-P5x cells, with rucaparib 20 µM, 100% = cells with rucaparib alone",93.4% (active)
same,viability,"[14]; at 0.000305 µM, OCI-P5x cells, without rucaparib",83.4% (active)
same,viability,"[14]; at 0.00122 µM, OCI-C5x cells, with rucaparib 10 µM, 100% = cells with rucaparib alone",102% (inactive)
same,viability,"[14]; at 0.00122 µM, OCI-C5x cells, without rucaparib",103% (inactive)
same,viability,"[14]; at 0.00122 µM, OCI-P5x cells, with rucaparib 20 µM, 100% = cells with rucaparib alone",97.2% (active)
same,viability,"[14]; at 0.00122 µM, OCI-P5x cells, without rucaparib",86.3% (active)
same,viability,"[14]; at 0.00488 µM, OCI-C5x cells, with rucaparib 10 µM, 100% = cells with rucaparib alone",93% (active)
same,viability,"[14]; at 0.00488 µM, OCI-C5x cells, without rucaparib",104% (inactive)
same,viability,"[14]; at 0.00488 µM, OCI-P5x cells, with rucaparib 20 µM, 100% = cells with rucaparib alone",99.1% (active)
same,viability,"[14]; at 0.00488 µM, OCI-P5x cells, without rucaparib",95.7% (active)
same,viability,"[14]; at 0.0195 µM, OCI-C5x cells, with rucaparib 10 µM, 100% = cells with rucaparib alone",102% (inactive)
same,viability,"[14]; at 0.0195 µM, OCI-C5x cells, without rucaparib",104% (inactive)
same,viability,"[14]; at 0.0195 µM, OCI-P5x cells, with rucaparib 20 µM, 100% = cells with rucaparib alone",98.1% (active)
same,viability,"[14]; at 0.0195 µM, OCI-P5x cells, without rucaparib",96% (active)
same,viability,"[14]; at 0.0781 µM, OCI-C5x cells, with rucaparib 10 µM, 100% = cells with rucaparib alone",106% (inactive)
same,viability,"[14]; at 0.0781 µM, OCI-C5x cells, without rucaparib",101% (inactive)
same,viability,"[14]; at 0.0781 µM, OCI-P5x cells, with rucaparib 20 µM, 100% = cells with rucaparib alone",102% (inactive)
same,viability,"[14]; at 0.0781 µM, OCI-P5x cells, without rucaparib",98.9% (active)
same,viability,"[14]; at 0.313 µM, OCI-C5x cells, with rucaparib 10 µM, 100% = cells with rucaparib alone",106% (inactive)
same,viability,"[14]; at 0.313 µM, OCI-C5x cells, without rucaparib",108% (inactive)
same,viability,"[14]; at 0.313 µM, OCI-P5x cells, with rucaparib 20 µM, 100% = cells with rucaparib alone",98% (active)
same,viability,"[14]; at 0.313 µM, OCI-P5x cells, without rucaparib",97.6% (active)
same,viability,"[14]; at 1.25 µM, OCI-C5x cells, with rucaparib 10 µM, 100% = cells with rucaparib alone",94% (active)
same,viability,"[14]; at 1.25 µM, OCI-C5x cells, without rucaparib",109% (inactive)
same,viability,"[14]; at 1.25 µM, OCI-P5x cells, with rucaparib 20 µM, 100% = cells with rucaparib alone",99.6% (active)
same,viability,"[14]; at 1.25 µM, OCI-P5x cells, without rucaparib",102% (inactive)
same,viability,"[14]; at 5 µM, OCI-C5x cells, with rucaparib 10 µM, 100% = cells with rucaparib alone",98.7% (active)
same,viability,"[14]; at 5 µM, OCI-C5x cells, without rucaparib",107% (inactive)
same,viability,"[14]; at 5 µM, OCI-P5x cells, with rucaparib 20 µM, 100% = cells with rucaparib alone",96.2% (active)
same,viability,"[14]; at 5 µM, OCI-P5x cells, without rucaparib",93.7% (active)
same,z-score,[8],5.55 (active) and 5.94 (active)
